Results as given in ChEMBL document CHEMBL3988442, “University of Dundee, Small-Polar-MMV Screening Library” (2021).
Among all 48,000 compounds or so, about 13,000 (27%) showed an effect of 50% or more. The list shows a part of the results.

What follows are molecules tested on Wolbachia pipientis (assay: Anti-Wolbachia Cell-Based Screen). Conditions: 5 µM.
Format: functional
Set-up: scale not given: in the data most compounds retested in dose-response had high values

Row | Structure (SMILES) | Percent Effect [%]
1 | COCC1CN(Cc2cc(C)on2)Cc2cn(CC3CCCC3)nc21.O=C(O)C(F)(F)F.O=C(O)C(F)(F)F (centres undefined) | 1.452
2 | CC(C)c1cccc(S(=O)(=O)NCCCN2CCC(O)CC2)c1 | -12.32
3 | c1csc(CCNC2CCc3ncnn3C2)c1 (centres undefined) | -10.08
4 | CCNc1ncc(C(=O)N(C)Cc2nc3ccccc3n2C)cn1 | -2.006
5 | Cc1nn(-c2ccccn2)c(C)c1[C@@H]1C=C[C@@H](NC(=O)CCC(=O)O)C1 | -2.847
6 | Cn1ncc2c1C(COCC1CC1)CN(CC1CC1)C2 (centres undefined) | 3.494
7 | O=C(NC1CC1)N1CC[C@H](OCC2CC2)[C@@H]1Cc1cccnc1.O=C(O)C(F)(F)F | -2.258
8 | Cc1cc(C(=O)N2CCCC(C)C2)ccc1NCc1nc(C2CC2)no1 (centres undefined) | 111.9
9 | COCCNC(=O)NCC(C)c1ccccc1OC (centres undefined) | -10.13
10 | CNC(=O)C1(Cc2cc(C(C)C)no2)CCN(Cc2cccnc2)C1 (centres undefined) | 113.2
11 | CN(CCCc1n[nH]c(N)c1C#N)C(=O)NC1CC1 | 0.449
12 | Cc1nc(C)n(CC2CCCN(Cc3ccc(F)cc3C#N)C2)n1 (centres undefined) | 96.96
13 | N#Cc1ccc(NC(=O)N2CCCCC2CN2CCCC2=O)cc1 (centres undefined) | -0.03317
14 | Cc1noc(-c2ccnc(N3CCC(CN4CCOCC4)CC3)c2)n1 | 3.253
15 | CCn1cc(CNC(C)c2noc(-c3ccc(Cl)cc3)n2)cn1 (centres undefined) | 5.108
16 | Cc1ccc(N2CCN(C(=O)CN3C[C@@H]4CC[C@H]3C4)CC2=O)cc1 | 111.2
17 | COc1ccc(C(=O)NS(=O)(=O)c2cncc(Br)c2)cc1OC | -20.98
18 | CC(C(=O)N1CCN(c2ccc(F)cc2)CC1)n1ccnc1 (centres undefined) | 2.016
19 | Cc1nc(C)c(CNC(=O)NC(c2nnc3n2CCC3)C(C)C)s1 (centres undefined) | -4.122
20 | COc1cc(N2CCC(c3nccn3Cc3ccccn3)CC2)ncn1 | 2.703
21 | CC(C)n1cnc(-c2nc(C(=O)N3CCCC3)c3ccccn23)c1 | -0.8191
22 | CC(=O)Nc1ncc(S(=O)(=O)Nc2ccc(F)cc2)s1 | 1.75
23 | Cc1cccc(C(C(=O)N2CC(Oc3ccccc3F)C2)N(C)C)c1 (centres undefined) | 3.868
24 | CSc1cc2c(cc1NC(=O)NCC(=O)N(C)C)OCCO2 | -7.029
25 | CC(C)N1CCC(c2cnc(-c3cncnc3)cn2)CC1 | 77.04

Row | Structure (SMILES) | Percent Effect [%]
26 | COc1ccc(NC(=O)C2CCOC2)c(N2CCN(C(C)=O)CC2)n1 (centres undefined) | 4.465
27 | CCc1nc(C2CCCN2Cc2nc(C3CC3)no2)no1 (centres undefined) | -2.971
28 | Cc1noc(C)c1CC(=O)NCC(C)N1CCOCC1 (centres undefined) | 8.973
29 | Cc1cnn(CCNCc2c(C)nn(-c3ccccc3)c2C)c1 | 2.27
30 | CCN(C(=O)CN(CC(N)=O)C(C)C)C1=CCCC1 | 4.298
31 | CCN1CCCC1Cn1ccc2ccc(C(=O)OC)cc2c1=O (centres undefined) | -21.42
32 | Cn1cc(CN2C[C@H]3CCC[C@@]3(COCC3CC3)C2)cn1.O=C(O)C(F)(F)F | 101.6
33 | Cc1ccc(Cl)c2ccc(NC(CO)CO)nc12 | -18.64
34 | O=C(c1cccc2cc[nH]c12)N1CCC2(CCOC2)C1 (centres undefined) | -1.625
35 | O=C(CC1CCCC1)N1CCN2C[C@@H](CO)[C@H](c3ccccc3)[C@H]2C1 | 76.76
36 | COc1ccc(C(=O)NCc2cccnc2N2CCOCC2)o1 | -8.247
37 | CN(Cc1ccc(F)cc1)Cc1nc(-c2cnccn2)no1 | -0.4176
38 | Cc1ccc(NC2CCN(C(=O)COC3CCCC3)CC2)nn1 | 70.65
39 | Cc1nc(-c2ccccc2C)n(CC(=O)NC(C)C2CC2)n1 (centres undefined) | -5.719
40 | O=C(O)c1cnc2c(cnn2C2CCCC2)c1 | -9.214
41 | CN(C)C(=O)N1CCn2nc(CNC(=O)CCC(F)(F)F)cc2C1 | -4.672
42 | NC(=O)c1ccc(N2CCCCC2)c(NC(=O)c2ccc(Br)cc2)c1 | 7.886
43 | CC(=O)NCCCNCc1cc(F)ccc1Br | 10.59
44 | O=C(NC1CC(=O)N(C2Cc3ccccc3C2)C1)c1ccsc1 (centres undefined) | -4.544
45 | Cc1nc(CSCCC(=O)NCc2cccnc2N(C)C)cs1 | -3.36
46 | Cc1ncnc2c1CCN(C(=O)c1ccoc1)CC2 | -3.432
47 | CNc1cc2c(nn1)CCN(C(=O)c1cc(F)cc(F)c1)C2 | 8.008
48 | COc1cc(CCC(=O)NCC2CCCN2C)ccc1OCC(F)(F)F (centres undefined) | -0.8695
49 | Cc1nsc(NCCNS(=O)(=O)c2cccc(Cl)c2)n1 | 1.185
50 | COCCN(C)C[C@@H]1CN(C(=O)c2ccc(SC)cc2)C[C@@H]1CO | 113.3

Row | Structure (SMILES) | Percent Effect [%]
51 | O=C(c1ncn2c(C3CCN(CC4CC4)CC3)ccnc12)N1CCCC1 | -17.31
52 | CN(C)CC(=O)N1CCC2(CC1)Cc1ccccc1CN(C)C2=O.O=C(O)C(F)(F)F | 100.6
53 | O=C(NCC1CCCOC1)c1ccc(-c2ccccc2)[nH]c1=O (centres undefined) | 111.2
54 | Cc1cnc(N2C[C@@H]3[C@@H](C(=O)NC(C)C)CCS(=O)(=O)[C@@H]3C2)nc1 | -24.89
55 | Cc1cc(C(=O)N2CCNC(=O)CC2)c(C)n1CC(F)(F)F | -3.477
56 | O=C(OCCNc1ncccn1)c1ccc(Br)s1 | -22.12
57 | COC(=O)COc1cccc(NS(=O)(=O)c2cc(C(=O)O)cs2)c1 | 15.7
58 | Cc1ccc(-c2ccnc(NC(C)c3n[nH]c(C)n3)n2)c(C)n1 (centres undefined) | -0.9271
59 | O=C(Cc1ccccc1O)NC1CCCN(c2ccccc2F)C1=O (centres undefined) | 90.3
60 | O=C(NC1CCCN(c2ccccc2Cl)C1)c1c[nH]nn1 (centres undefined) | 87
61 | COc1ccccc1-n1cc(C(=O)NCCCn2nc(C)nc2C)cn1 | 95.25
62 | CCOCCN1CCC(c2cncc(C)n2)CC1 | 133
63 | CC(C)NC(=O)c1noc2c1CN(Cc1cnn(C)c1)CC2 | 212.5
64 | COCC(=O)NCc1cc(=O)n2c(n1)CN(Cc1ccccc1)CCC2.O=C(O)C(F)(F)F | 93.29
65 | O=C(O)c1c[nH]c2cc(NS(=O)(=O)c3cc(F)ccc3Cl)ccc12 | 93.61
66 | CCOCCn1c(=O)[nH]c2cc(C(=O)N(C)Cc3cnn(C)c3)ccc21 | 6.487
67 | CN1CCOC(CNC(=O)CCc2cc(F)ccc2F)C1 (centres undefined) | 5.661
68 | CC(CC(=O)NS(=O)(=O)c1ccc2c(c1)OCCO2)c1ccc(F)cc1 (centres undefined) | -2.674
69 | Cc1nnc2n1CCN(CC(=O)NC(C)c1ccc3ccccc3c1)C2 (centres undefined) | -2.487
70 | O=C1CC(c2cccc(O)c2)c2c(c(C(=O)O)cn2-c2ccccc2)N1 (centres undefined) | 2.755
71 | Cn1cc(C(=O)CC2CCCN2C(=O)c2ccc(Cl)cn2)cn1 (centres undefined) | -8.745
72 | NC(=O)c1c(SCCN2CCCCC2)sc2c(O)cc(=O)[nH]c12 | 88.72
73 | Cc1ccc(NC(C)C(=O)N(C)Cc2cccc(F)c2)cc1C(N)=O (centres undefined) | -12.41
74 | Cc1ncsc1-c1nnc(C2CCN(Cc3ccccc3F)CC2)o1 | 106.9
75 | O=C(c1ccc2c(c1)CCC2)N1CCn2ncnc2C1 | 98.73

Row | Structure (SMILES) | Percent Effect [%]
76 | O=C(O)C(F)(F)F.O=C(O)C(F)(F)F.c1cncc(CN2CCOC(c3ncn4c(C5CC5)cccc34)C2)c1 (centres undefined) | -19.22
77 | Cc1ccc(C)c(CS(=O)(=O)CC(=O)N(C)Cc2cccc(F)c2)c1 | -31.79
78 | CN(C)CCO[C@H]1CN(Cc2ccc3c(c2)OCO3)[C@@H]2COC[C@H]12.O=C(O)C(F)(F)F.O=C(O)C(F)(F)F | -6.328
79 | O=C(O)C(F)(F)F.O=C(O)C(F)(F)F.O=C(O)C(F)(F)F.c1cncc(CN2CC[C@@H]3O[C@H](COCCN4CCCC4)CC[C@@H]32)c1 | 86.61
80 | CCOCC1CN(S(=O)(=O)C2CC2)Cc2nn(C)cc21 (centres undefined) | -10.65
81 | c1cnc(NCc2noc3c2CN(C2CCOCC2)CC3)nc1 | -17.2
82 | CC(C)c1nc(C2CCCN2c2cnc3cc(F)c(F)cc3n2)no1 (centres undefined) | 4.6
83 | CC1c2ccc(F)cc2CCN1C(=O)c1nc(=O)[nH][nH]1 (centres undefined) | 110
84 | CC(C)C(=O)N1CCCC([C@@H]2C[C@H](C(F)F)n3ncnc3N2)C1 (some centres undefined) | 140.3
85 | CCC(=O)N1CCC(c2nnc(Cn3cccn3)n2C2CC2)CC1 | 6.186
86 | CN1CC2(CCN(S(=O)(=O)C3CC3)CC2)c2ccccc21.O=C(O)C(F)(F)F | -12.74
87 | Cc1nc(CN(C)C2CCN(CC3CCOCC3)C2)no1 (centres undefined) | 108.1
88 | COC[C@H]1CN(CC2CC2)C(=O)[C@@H]2CCN(Cc3ccoc3)CC[C@H]12.O=C(O)C(F)(F)F | -27.64
89 | CN(C)c1cc2c(nn1)CCN(C(=O)C1COc3ccccc3C1)C2 (centres undefined) | -4.709
90 | Cc1cnn(CCNC(C)c2nnc(-c3ccccc3)o2)c1 (centres undefined) | -3.26
91 | CN1CCCC1CNC(=O)CCCOc1ccc(F)cc1 (centres undefined) | -3.981
92 | O=C(NC[C@H]1Cn2c(-c3ccccc3)cnc2CO1)C1CCOCC1 | -9.795
93 | CC[C@H](C)[C@H](N)C(=O)N1CC(=O)c2sc(Nc3ccc(F)cc3)nc2C1 | 106.2
94 | CC(Nc1ccc(CCN2CCCCC2)cc1)C(=O)N(C)CCC#N (centres undefined) | -7.662
95 | CCOCC1CN(S(=O)(=O)CC)Cc2nn(C)cc21 (centres undefined) | -1.442
96 | CCC(=O)c1ccc(OCC(=O)NCC2CC(CC)=NO2)cc1 (centres undefined) | 0.5795
97 | Cc1nc2[nH]cc(C(=O)N3CCCCC3c3ccc(F)cc3)c(=O)n2n1 (centres undefined) | -1.637
98 | OCCNc1nccc(-c2c[nH]nc2-c2cccnc2)n1 | 121.3
99 | O=C(CCc1cc(Cl)no1)N1CCCCC1CCN1CCOCC1 (centres undefined) | -7.331
